# Tests used:
# Assay in all cases: PBM binding z-score (relative to random genomic background probes); higher = stronger binding; sequences stand for … in GC…GCGATTGACAGCGTAGAATGAAGG
# [1] = test system: PPARg:RXRa DBDmut IVT, anti-RXR (DBD mutation: RXRa K156A/R161A, NR concentration 270 nM, RXRa partner concentration 90 nM)
# Procedure, shortened: (§1)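 Custom Agilent 4×180K protein-binding microarrays carried double-stranded probes. Their 34-nt variable regions held direct-repeat seeds, single-nucleotide variants, half-site ablations and random human genomic background sequences. Arrays were incubated 1 h with ligand-free nuclear receptor dimers in PBS pH 7.4, 2% milk, 0.02% Triton X-100, 1 mM DTT, 0.2 mg/mL BSA and 0.4 mg/ml salmon testes DNA. Antibodies against each partner (one per run) detected binding, and scanned fluorescence was regression-normalized. Binding z-scores use random background probes as reference.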
# [2] = test system: PPARg:RXRa IVT, anti-PPARg (NR concentration 270 nM, RXRa partner concentration 90 nM)
# Procedure, shortened: as §1
# [3] = test system: PPARg DBDmut:RXRa IVT, anti-PPARg (DBD mutation: PPARg1 K132A/R137A, NR concentration 270 nM, RXRa partner concentration 90 nM)
# Procedure, shortened: as §1
# [4] = test system: PPARg DBDmut IVT, anti-PPARg (DBD mutation: PPARg1 K132A/R137A, NR concentration 270 nM)
# Procedure, shortened: as §1
# [5] = test system: PPARg homodimer (NR concentration 180 nM)
# Procedure, shortened: as §1
# [6] = test system: PXR:RXRa (NR concentration 270 nM, RXRa partner concentration 90 nM)
# Procedure, shortened: as §1
# [7] = test system: PXR homodimer (NR concentration 270 nM)
# Procedure, shortened: as §1
# [8] = test system: RARa:RXR (NR concentration 270 nM, RXRa partner concentration 90 nM)
# Procedure, shortened: as §1
# [9] = test system: RARa homodimer (NR concentration 270 nM)
# Procedure, shortened: as §1
# [10] = test system: RARb:RXRa (NR concentration 270 nM, RXRa partner concentration 90 nM)
# Procedure, shortened: as §1
Sequence,PBM binding z-score [1],PBM binding z-score [2],PBM binding z-score [3],PBM binding z-score [4],PBM binding z-score [5],PBM binding z-score [6],PBM binding z-score [7],PBM binding z-score [8],PBM binding z-score [9],PBM binding z-score [10]
GGAACGAGGGCAAAGTTGATACCATCTGTCGACG,3.89,3.91,0.382,-0.0769,0.593,1.61,0.644,2.09,0.0395,2.42
TGAATGAGGTTATACGATCAGGGAACGTTGCAAA,0.677,1.61,0.964,0.564,0.291,0.89,-0.167,1.48,0.115,1.15
TCTATTAGTTGAAGGGCAGCCGACGAGTCCGTTT,2.37,0.427,0.454,1.07,0.963,0.654,0.958,0.447,0.781,1.37
GATACAGGGACAGCTAGAGGCCAGAGTATGGAAA,-0.328,-0.138,-0.157,-0.323,0.377,-0.289,0.168,0.0222,0.173,0.833
TCTTGTAGATCAAAGGTTGAGAAAGCCGAAGCCT,2.32,2.51,0.407,-0.0322,-0.0761,0.618,-0.464,1.05,-0.393,0.592
AGTCAAAGTTCAGGACGAGGCAACGTAAAGCACG,-0.129,1.26,0.256,0.437,1.12,1.94,0.989,1.89,0.997,4.37
TCATATTGGTAAAAGGTGAAAGTCGGTGTGGTAA,2.97,2.77,1.12,2.43,2.62,1.43,0.68,2.1,2.36,2.01
CTACCATGGTGAACAAGGTCGTTGATTACTATTC,0.666,0.434,0.343,0.226,0.387,1.56,0.655,1.43,0.262,0.627
GTACCAATGTGAATAGGTCGTTGATGAGTAGGCG,-0.469,-0.105,-0.359,0.0422,0.0773,-0.176,-0.211,0.0838,0.262,0.00696
CGTCAAAGTTCAACTAACGTAACGTAAAGCACGC,0.504,1.8,1.16,1.48,3.23,4.55,3.33,3.3,1.91,5.14
CCAGACAGGTGAAAGGTGACTCAGTCTGGTACGC,2.4,3.47,0.243,-0.992,1.3,1.85,0.0178,2.91,0.796,1.96
ATCTCTAGATAAAGATAGTTCAGTGAATGCAAAT,-0.378,-0.22,0.441,0.839,0.626,0.206,0.643,0.29,0.981,0.124
CCTGCTACGTCATGGTCAGCTAATCTACAGTATG,0.0597,-0.592,0.222,-0.835,-0.235,-0.16,-0.428,-0.116,-0.328,0.259
AGAATGAGGTTACCCAAGATCAGGGAAACGCTTG,3.03,2.92,1.56,1.21,0.367,1.58,-0.185,2.03,-0.0633,1.82
TCTAGTTGGTCACGAAGGTCACACACGACGGGTA,2.83,4.36,1.5,1.16,3.64,3.95,1.05,4.14,2,4.01
CCGACTGGGGCATAAGGTTACCATTAGCCAGCCC,3.03,3.04,-1.02,-1.9,0.694,0.105,-0.286,1.35,-0.407,1.61
CCTAGTTGCTCAAGGTCACACACGCTATAGGTAC,1.51,2.33,0.625,0.725,3.56,4.21,2.68,4.4,2.45,3.97
CCTATAAGTTGACCATAAGGGCAACCGAAGCTCG,0.357,0.771,0.17,-0.0168,1.61,0.964,0.7,1.23,1.27,1.8
CAGGCTAGGTCAGGGCCAGTATAGGAGGAACGTT,1.77,2.27,-0.979,-1.24,0.901,0.235,-0.157,0.946,0.278,3.6
